# Test results as given in PubChem BioAssay (NCATS).
# “And” between values parts separate entries of the source, which are not always exact repeats. Identical values can stand only once. Results filed as inconclusive are left out. Entries that show only a call come without a potency. The source made the active and inactive calls. Unless noted, calls come from the whole dose curve; as a rule, active = well fitted curve in the direction sought with a large enough effect; inconclusive = small, poorly fitted or top-dose-only effect, or another doubt; inactive = no such curve, though single readings can be large; an effect the other way counts as inactive or inconclusive.
# Tests used:
# [1] = molecular target: Cytochrome P450 1A2 (Homo sapiens) (UniProt P05177); assay: p450-cyp1a2 (AID 410; calls by dose curve; note: potency is the fitted concentration of half-maximal effect)
# How it was run: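 Luminescent readout of luciferin formed from Luciferin-ME by human CYP1A2; data normalized against complete inhibition by 57 uM furafylline. Enzyme 20nM, substrate 100uM at Km, 100mM KPO4 buffer, 60 min reaction at room temperature.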
# [2] = NFAT Signaling Pathway (AID 444; active = well fitted curve in either direction with a large enough effect, not every such curve was filed as active;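 note: carbachol stimulus at about its EC50 of 1 µM final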); details: Jurkat NFAT-bla M1, carbachol, beta-lactamase ratio, 5 h; at 38 µM (top of the series)
# How it was run: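 Read-out: CCF4 FRET ratio (460 nm/530 nm) after 1 h RT dye loading, used for %activity and AC50 from titration series. Cells: Jurkat NFAT-β-lactamase/M1 line, treated with compound plus 1 uM carbachol for 5 h, 37 °C.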
# [3] = Stat Signaling Pathway (AID 446; active = well fitted curve in either direction with a large enough effect, not every such curve was filed as active;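 note: ME-180 cervical cancer cells given 40 pM IL-6 alongside compound; SIE-controlled beta-lactamase reporter measured as 460/530 nm FRET emission ratio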); details: ME-180 SIE beta-lactamase reporter, IL-6 stimulated, 5 h; at 38 µM (top of the series)
# How it was run: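 Screening format detects activators and inhibitors alike: ME-180 SIE-bla cells stimulated at 40 pM IL-6 for 5 hrs with compound, then dual-emission beta-lactamase read at 405 nm excitation.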
# [4] = molecular target: Glucocorticoid receptor (Homo sapiens) (UniProt P04150); assay: GR-EFC Redistribution (AID 451; calls by dose curve; note: potency is the fitted concentration of half-maximal effect); details: CHO-K1 GR-EFC translocation, beta-gal luminescence, 2 h
# How it was run: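 Translocation of GR-ED fusion to nuclear EA restores b-gal, read by luminescence after 1 h room-temperature detection. Engineered CHO-K1 biosensor cells, 1,000/well, exposed 2 h at 37 C to titrations up to 46 uM final.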
# [5] = molecular target: Mitogen-activated protein kinase 10 (Mus musculus) (UniProt Q61831); assay: JNK3 AlphaScreen Assay (AID 530; active = well fitted curve in either direction with a large enough effect, not every such curve was filed as active;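 note: kinase came from lysate of stimulated human HepG2 cells; signal reports phosphorylation of biotinylated GST-cJun 1-79 at Ser73 with 10 µM ATP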)
# How it was run: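 Compound titrations were preincubated 15 minutes at room temperature with substrate, antibody and pre-activated JNK3-containing HepG2 lysate. Reactions were started with 10 uM ATP and stopped with EDTA-containing bead buffer for AlphaScreen detection.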
# [6] = molecular target: 3',5'-cyclic-AMP phosphodiesterase 4B (Homo sapiens) (UniProt Q07343); assay: qHTS Assay for Inhibitors of PDE-IV (AID 607; active = well fitted activation curve with a large enough effect in the main read-out, with a control signal flat, not every such curve was filed as active)
# How it was run: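 The readout is membrane depolarisation from a cAMP-sensing CNG channel, detected with a potential dye at ex 535/em 590. Cells were HEK293-derived (endogenous PDE-IV) at 1000 cells/well, titrated up to 22.9 uM final.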
# [7] = molecular target: Guanine nucleotide-binding protein G(i) subunit alpha-1 (Homo sapiens) (UniProt P63096); assay: qHTS Assay for Inhibitors of RGS12 GoLoco Motif Activity (Green Fluorophore) (AID 879);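 note: negative values mean loss of peptide binding seen as reduced polarization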
# How it was run: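 Fluorescence polarization assay: 50 nM Gαi1 with 10 nM FITC-labeled RGS12 GoLoco peptide in 10 mM Tris pH 7.5, 150 mM NaCl, 0.1 mM GDP, 0.05% NP40, 10 min at room temperature with compound.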
# [8] = molecular target: Cytochrome P450 2C9 (Homo sapiens) (UniProt P11712); assay: qHTS Assay for Inhibitors and Substrates of Cytochrome P450 2C9 (AID 883); note: potency is the fitted concentration of half-maximal effect; nearly all actives have a fitted effect of over 60% in size
# How it was run: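 Inhibition of CYP2C9 is scored as loss of luminescence, with 57uM sulphaphenazole defining 100% inhibition. Substrate Luciferin-H is used at 100uM, equal to its KM; enzyme at 10nM in 25mM KPO4, 60 min at 37C with NADPH regeneration.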
# [9] = molecular target: Pyruvate kinase (Leishmania mexicana) (UniProt Q27686); assay: qHTS Validation Assay for Inhibitors of Leishmania Mexicana Pyruvate Kinase (AID 945)
# How it was run: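 LmPYK E451W 0.2 nM; 0.5 mM PEP, 0.1 mM ADP, 7 mM MgCl2, 50 mM KCl, imidazole pH 7.2, 0.01% Tween 20, 0.05% BSA; 1 h RT; PKLight luminescence; DMSO-normalized.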
# [10] = molecular target: Alpha-galactosidase A (Homo sapiens) (UniProt P06280); assay: Counterscreen for Glucocerebrosidase Inhibitors: qHTS Assay for Human alpha-Galactosidase at pH 4.5 (AID 992)
# How it was run: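 Concentration-response curves (0.7 nM to 77 uM final) were modeled with the Hill equation to give AC50. Reactions: 2 nM enzyme, 80 uM fluorogenic alpha-galactoside, pH 4.5 citric acid buffer, 20 min, room temperature.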
# [11] = molecular target: alpha-glucosidase (Oryza sativa, rice) (UniProt Q653V4); assay: Counterscreen for Glucocerebrosidase Inhibitors: qHTS Assay for Rice alpha-Glucosidase at pH 5.0 (AID 997)
# How it was run: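 Rice alpha-glucosidase (4 nM final) with 400 uM 4-methylumbelliferyl-alpha-D-glucopyranoside in citrate buffer pH 5.0, 20 min at room temperature, stopped at pH 10; fluorescence 365/440 nm, compounds 0.7 nM–77 uM, AC50 from Hill fits.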
# [12] = Validation of Assay for Modulators of Lamin A Splicing (AID 1459; active = well fitted curve in the direction sought with a large enough effect in the signal ratio; the % refers to the signal ratio;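 note: cells exposed to compound for two days before reading; ratio rise marks activators and ratio drop marks inhibitors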)
# How it was run: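 Splicing correction read as GFP (500-530 nm) over DsRed2 (575-640 nm) object intensity after 48 h compound exposure of reporter HeLa S3 clones (600 cells/well, 2% FBS medium); ancitabine and cycloheximide titrations, 0.5% DMSO as vehicle.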
# [13] = qHTS Assay for Lipid Storage Modulators (AID 1519; calls by dose curve); details: Drosophila S3 cells, BODIPY lipid droplet/cell ratio, laser cytometry, cells loaded with oleic acid
# How it was run: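 Cells seeded at 5,000 per well were treated with compounds over a concentration series and loaded with oleic acid (400 uM, as added). Lipid droplet fluorescence (488 nm excitation, 500-530 nm channel) was read by laser-scanning cytometry and normalized to 20 uM Triacsin C.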
# [14] = molecular target: DNA repair nuclease/redox regulator APEX1 (Homo sapiens) (UniProt P27695); assay: qHTS Validation Assay for Inhibitors of the Human Apurinic/apyrimidinic Endonuclease 1 (APE1) (AID 1705;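 note: TAMRA fluorescence gain over two minutes as APE1 cuts a quenched THF abasic duplex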)
# How it was run: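 Activity read as rising fluorescence (598 nm emission, 525 nm excitation) from incision of a TAMRA/BHQ-2 duplex carrying a THF abasic site (50 nM). Compound and enzyme sat 15 min at RT before substrate start; signal change between first and third 60-s reads.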
# [15] = Counterscreen for APE1 Inhibitors: Fluorescent Dye Displacement Validation Assay (AID 1707)
# How it was run: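 Assay buffer: Tris-HCl pH7.5 with 50mM NaCl, 2 mM MgCl2, 0.01% Tween-20. Dye 250 nM, duplex 50 nM final. Readout: decrease in ThO endpoint fluorescence, 480 nm excitation, 540 nm emission.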
# [16] = molecular target: Endonuclease 4 (Escherichia coli (strain K12)) (UniProt P0A6C1); assay: Counterscreen for APE1 Inhibitors: qHTS Validation Assay for Inhibitors of Endonuclease IV (AID 1708)
# How it was run: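 qHTS concentration-response format; LOPAC1280 tested under APE1-screen conditions. 2 nM enzyme, 15 min compound preincubation at RT, then 50 nM TAMRA/BHQ-2 abasic substrate; kinetic fluorescence read, three reads at 60 s intervals.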
# [17] = qHTS for differential inhibitors of proliferation of Plasmodium falciparum line GB4 (AID 1816); details: Potency: Plasmodium falciparum GB4 proliferation inhibition;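 note: potency is the fitted concentration of half-maximal effect; parasite growth measured after 72 h incubation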
# Chain of Cytochrome P450 1A2 (Homo sapiens) (P05177 whole entry, looked up): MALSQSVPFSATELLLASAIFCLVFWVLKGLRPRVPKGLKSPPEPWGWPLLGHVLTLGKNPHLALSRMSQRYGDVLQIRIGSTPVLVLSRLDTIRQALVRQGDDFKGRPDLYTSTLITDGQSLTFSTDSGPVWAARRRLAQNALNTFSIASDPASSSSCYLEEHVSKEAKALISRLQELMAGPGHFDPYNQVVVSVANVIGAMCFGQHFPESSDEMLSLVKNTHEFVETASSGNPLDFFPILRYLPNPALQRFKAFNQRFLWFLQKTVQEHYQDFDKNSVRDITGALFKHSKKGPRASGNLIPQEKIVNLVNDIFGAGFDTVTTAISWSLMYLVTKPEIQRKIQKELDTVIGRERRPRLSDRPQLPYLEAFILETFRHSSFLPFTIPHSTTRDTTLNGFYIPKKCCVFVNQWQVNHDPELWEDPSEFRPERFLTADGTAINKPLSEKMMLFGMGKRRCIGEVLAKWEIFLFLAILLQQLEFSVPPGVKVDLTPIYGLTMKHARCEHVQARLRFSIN
# Chain of 3',5'-cyclic-AMP phosphodiesterase 4B (Homo sapiens) (Q07343 whole entry, looked up): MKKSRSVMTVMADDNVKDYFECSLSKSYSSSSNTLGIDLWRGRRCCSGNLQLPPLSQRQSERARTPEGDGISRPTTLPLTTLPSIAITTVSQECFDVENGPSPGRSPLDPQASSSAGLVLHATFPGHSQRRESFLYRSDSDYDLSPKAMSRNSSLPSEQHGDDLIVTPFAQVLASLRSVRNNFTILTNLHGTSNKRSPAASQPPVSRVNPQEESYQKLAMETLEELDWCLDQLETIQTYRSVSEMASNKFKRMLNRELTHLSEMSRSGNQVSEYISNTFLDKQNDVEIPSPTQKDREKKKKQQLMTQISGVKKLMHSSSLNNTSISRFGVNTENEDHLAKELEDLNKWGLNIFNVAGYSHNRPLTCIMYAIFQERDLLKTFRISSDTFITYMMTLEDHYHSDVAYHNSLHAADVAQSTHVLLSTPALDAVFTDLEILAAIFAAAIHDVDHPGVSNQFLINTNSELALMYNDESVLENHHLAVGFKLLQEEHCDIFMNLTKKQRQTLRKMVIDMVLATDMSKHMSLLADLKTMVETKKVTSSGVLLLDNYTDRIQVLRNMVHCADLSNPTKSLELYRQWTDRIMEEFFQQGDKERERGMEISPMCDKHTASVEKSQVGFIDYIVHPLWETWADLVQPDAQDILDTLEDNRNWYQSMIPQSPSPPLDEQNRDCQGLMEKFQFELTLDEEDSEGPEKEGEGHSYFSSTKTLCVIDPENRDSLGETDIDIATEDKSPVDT
# Chain of Glucocorticoid receptor (Homo sapiens) (P04150 whole entry, looked up, the tested form may be a part): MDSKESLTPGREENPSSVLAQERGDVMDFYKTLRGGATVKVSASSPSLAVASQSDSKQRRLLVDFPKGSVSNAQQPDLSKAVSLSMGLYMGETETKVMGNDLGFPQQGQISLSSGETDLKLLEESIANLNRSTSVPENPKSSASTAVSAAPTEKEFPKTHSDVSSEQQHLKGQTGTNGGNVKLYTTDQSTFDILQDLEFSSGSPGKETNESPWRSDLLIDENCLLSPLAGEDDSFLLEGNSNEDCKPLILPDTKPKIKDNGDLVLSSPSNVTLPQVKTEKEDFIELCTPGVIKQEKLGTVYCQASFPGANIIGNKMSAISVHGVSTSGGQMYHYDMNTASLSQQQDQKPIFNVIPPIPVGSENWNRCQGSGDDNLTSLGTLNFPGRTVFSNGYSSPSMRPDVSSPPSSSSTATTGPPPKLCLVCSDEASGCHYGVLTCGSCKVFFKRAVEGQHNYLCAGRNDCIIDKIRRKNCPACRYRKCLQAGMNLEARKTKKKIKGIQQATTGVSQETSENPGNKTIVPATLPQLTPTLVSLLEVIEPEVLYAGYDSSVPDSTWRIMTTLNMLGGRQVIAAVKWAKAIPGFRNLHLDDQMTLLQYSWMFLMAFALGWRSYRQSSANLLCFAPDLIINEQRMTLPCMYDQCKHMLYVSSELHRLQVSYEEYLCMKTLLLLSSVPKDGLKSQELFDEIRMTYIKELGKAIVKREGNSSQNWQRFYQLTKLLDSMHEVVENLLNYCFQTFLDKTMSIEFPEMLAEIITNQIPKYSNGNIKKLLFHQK
# Chain of Guanine nucleotide-binding protein G(i) subunit alpha-1 (Homo sapiens) (P63096 whole entry, looked up): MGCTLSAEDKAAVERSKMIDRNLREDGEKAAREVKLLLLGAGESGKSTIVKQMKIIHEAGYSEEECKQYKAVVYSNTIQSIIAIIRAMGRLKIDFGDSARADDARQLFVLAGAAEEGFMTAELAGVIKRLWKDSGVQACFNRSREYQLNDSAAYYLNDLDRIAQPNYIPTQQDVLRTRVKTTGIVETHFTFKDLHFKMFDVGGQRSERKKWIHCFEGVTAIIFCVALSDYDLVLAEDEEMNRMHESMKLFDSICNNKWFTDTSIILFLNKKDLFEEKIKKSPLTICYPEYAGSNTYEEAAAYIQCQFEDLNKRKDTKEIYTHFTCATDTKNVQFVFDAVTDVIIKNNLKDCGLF
# Chain of Pyruvate kinase (Leishmania mexicana) (Q27686 2-499 E452W): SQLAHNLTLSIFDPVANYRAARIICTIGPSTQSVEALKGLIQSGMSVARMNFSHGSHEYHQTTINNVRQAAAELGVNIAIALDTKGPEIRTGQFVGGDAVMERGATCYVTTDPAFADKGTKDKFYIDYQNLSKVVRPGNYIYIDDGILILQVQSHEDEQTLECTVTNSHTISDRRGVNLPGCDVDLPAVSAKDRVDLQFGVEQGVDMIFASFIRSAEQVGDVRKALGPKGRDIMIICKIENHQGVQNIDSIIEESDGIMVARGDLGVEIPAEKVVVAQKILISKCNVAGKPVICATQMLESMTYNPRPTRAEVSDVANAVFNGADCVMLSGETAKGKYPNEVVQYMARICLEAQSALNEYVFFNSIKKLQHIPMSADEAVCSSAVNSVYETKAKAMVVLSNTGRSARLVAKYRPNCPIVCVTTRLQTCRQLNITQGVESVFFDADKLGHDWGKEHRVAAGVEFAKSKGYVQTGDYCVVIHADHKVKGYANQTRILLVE
# Chain of Alpha-galactosidase A (Homo sapiens) (P06280 whole entry, looked up): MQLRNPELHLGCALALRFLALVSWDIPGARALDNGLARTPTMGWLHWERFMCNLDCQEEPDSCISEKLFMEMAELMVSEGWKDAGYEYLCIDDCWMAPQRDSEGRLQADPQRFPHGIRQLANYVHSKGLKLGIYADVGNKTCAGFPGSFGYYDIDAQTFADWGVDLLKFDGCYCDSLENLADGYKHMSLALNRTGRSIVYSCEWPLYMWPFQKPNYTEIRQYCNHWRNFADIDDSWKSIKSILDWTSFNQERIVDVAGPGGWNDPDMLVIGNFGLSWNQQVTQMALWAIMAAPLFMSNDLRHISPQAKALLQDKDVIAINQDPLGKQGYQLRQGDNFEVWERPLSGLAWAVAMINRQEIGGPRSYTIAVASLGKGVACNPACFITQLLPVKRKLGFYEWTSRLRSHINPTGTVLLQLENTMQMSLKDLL
# Chain of Cytochrome P450 2C9 (Homo sapiens) (P11712 whole entry, looked up): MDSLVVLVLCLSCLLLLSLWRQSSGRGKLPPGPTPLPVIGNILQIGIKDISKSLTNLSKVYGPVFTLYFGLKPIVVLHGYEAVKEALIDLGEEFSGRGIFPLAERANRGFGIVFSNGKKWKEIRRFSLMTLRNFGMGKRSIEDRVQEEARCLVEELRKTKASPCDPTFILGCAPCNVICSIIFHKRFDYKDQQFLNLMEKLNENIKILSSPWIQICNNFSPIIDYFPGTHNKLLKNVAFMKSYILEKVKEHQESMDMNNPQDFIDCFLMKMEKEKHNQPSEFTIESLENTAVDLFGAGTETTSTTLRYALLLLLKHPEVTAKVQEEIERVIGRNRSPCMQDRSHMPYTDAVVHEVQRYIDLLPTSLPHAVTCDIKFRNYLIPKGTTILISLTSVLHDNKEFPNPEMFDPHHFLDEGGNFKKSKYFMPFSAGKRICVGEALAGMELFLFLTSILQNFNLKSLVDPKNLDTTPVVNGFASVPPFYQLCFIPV
# Chain of DNA repair nuclease/redox regulator APEX1 (Homo sapiens) (P27695 whole entry, looked up): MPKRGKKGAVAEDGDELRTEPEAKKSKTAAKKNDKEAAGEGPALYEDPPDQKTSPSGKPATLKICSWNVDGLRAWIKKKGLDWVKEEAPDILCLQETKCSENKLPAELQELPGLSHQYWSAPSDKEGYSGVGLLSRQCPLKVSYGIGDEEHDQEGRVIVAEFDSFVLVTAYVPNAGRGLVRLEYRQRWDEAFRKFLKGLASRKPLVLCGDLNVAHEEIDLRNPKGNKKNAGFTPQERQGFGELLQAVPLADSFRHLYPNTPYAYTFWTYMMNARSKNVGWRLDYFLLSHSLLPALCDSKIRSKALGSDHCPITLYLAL
compound,measurement,setting,value
O=C(OCCN1CCCCC1)c1c[nH]c2ccccc12,Potency,[1],12.6 µM (active) and 15.8 µM (active)
same,"activity change, negative = inhibition",[2],-11% (inactive)
same,"activity, negative = inhibition",[3],-6.33% (inactive)
same,Potency,[4],> 46 µM (inactive)
same,Potency,[5],inactive
same,Potency,[6],inactive
same,outcome,[7],inactive
same,Potency,[8],2 µM (active)
same,Potency,[9],inactive
same,outcome,[10],inactive
same,outcome,[11],inactive
same,outcome,[12],inactive
same,"activity change, negative = inhibition",[13]; at 57.5 µM (top of the series),-1.63% (inactive)
same,max response,[13]; measured here: cell count channel max response,-19.5%
same,max response,[13]; measured here: lipid channel max response,-30.4%
same,Potency,[14],inactive
same,Potency,[15],inactive
same,Potency,[16],inactive
same,Potency,[17],10 µM (active)
